# In PubChem BioAssay (NCATS):
# Values joined by “and” are separate entries in the source; they are usually repeats but may differ in a detail not shown here. Equal values may be shown once. Results filed as inconclusive are left out. A structure can be active in one record and inactive in another. A number with no mark means an inactive call. Active and inactive are the calls of the source. Unless noted, calls follow the shape of the dose curve; as a rule, active = well fitted curve in the direction sought with a large enough effect; inconclusive = small, poorly fitted or top-dose-only effect, or another doubt; inactive = no such curve, though single readings can be large; an effect the other way counts as inactive or inconclusive.
# How the values were obtained:
# [1] = target: Cellular tumor antigen p53 (Homo sapiens) (UniProt P04637); test: Primary qHTS for small molecule compounds that upregulate eGFP-tagged delta133p53alpha (in N-terminal) cells. (AID 2060322); details: NCI-H358 eGFP-delta133p53alpha fluorescence, 24 h; activation: hits give high values; also: nearly all actives have a fitted effect of over 75% in size; also: potency is read from the fitted curve at half-maximal effect;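 as to activation: 0% = DMSO vehicle and 100% = reference activator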
# Chain of Cellular tumor antigen p53 (Homo sapiens) (P04637 whole entry, looked up): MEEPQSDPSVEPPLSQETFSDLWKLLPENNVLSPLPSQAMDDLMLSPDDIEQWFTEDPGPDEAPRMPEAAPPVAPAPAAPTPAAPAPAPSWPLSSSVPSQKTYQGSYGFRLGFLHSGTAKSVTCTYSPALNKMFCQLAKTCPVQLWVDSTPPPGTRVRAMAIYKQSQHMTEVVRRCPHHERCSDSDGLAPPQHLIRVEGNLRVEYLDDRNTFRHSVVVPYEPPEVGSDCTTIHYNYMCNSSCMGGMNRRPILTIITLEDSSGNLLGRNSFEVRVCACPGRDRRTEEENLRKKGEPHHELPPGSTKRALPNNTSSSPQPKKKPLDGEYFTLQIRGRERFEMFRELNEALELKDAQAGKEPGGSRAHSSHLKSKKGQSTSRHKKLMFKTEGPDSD
# Outline: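 NCI-H358 cells pre-induced 24 h with 10 ng/ml doxycycline to express N-terminal eGFP-delta133p53alpha, then dosed 24 h at 37C without doxycycline; fixed, Hoechst-stained, GFP intensity by laser scanning cytometry, normalized to DMSO (0%) and 57.5 uM 5-azacytidine (100%).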
# [2] = target: Cellular tumor antigen p53 (Homo sapiens) (UniProt P04637); test: Primary qHTS for small molecule compounds that upregulate eGFP-tagged delta133p53alpha (in C-terminal) cells. (AID 2060324); details: NCI-H358 delta133p53alpha-eGFP (C-terminal tag), GFP fluorescence imaging, 24 h; series mostly up to 57.5 µM; also: potency is read from the fitted curve at half-maximal effect
# Outline: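 C-terminal eGFP-tagged delta133p53alpha NCI-H358 line; dox-induced (100 ng/ml, 24 h) then plated without dox; compounds pinned in titration, 24 h 37 °C/5% CO2; PFA fix, Hoechst nuclei; GFP by LSC.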
# [3] = target: Aldehyde dehydrogenase, mitochondrial (Homo sapiens) (UniProt P05091); test: qHTS for Inhibitors of the Aldehyde Dehydrogenase Family (ALDH2) Validation screens (AID 2061302; active = well fitted inhibition curve with a large enough effect; title and protocol of this record describe different tests; also: potency is read from the fitted curve at half-maximal effect); details: ALDH inhibition qHTS; series mostly up to 42.6 µM
# [4] = qHTS for Inhibitors of the Aldehyde Dehydrogenase Family (ALDH1A2, ALDH1A3, ALDH2, ALDH3A1) (AID 2061307); details: ALDH inhibition qHTS; series mostly up to 50.3 µM; also: % is scaled to controls: 0 for no effect and ±100 for the full control effect; nearly all actives have a fitted effect of over 50% in size
# [5] = target: Retinaldehyde dehydrogenase 3 (Homo sapiens) (UniProt P47895); test: qHTS for Inhibitors of the Aldehyde Dehydrogenase Family (ALDH1A3) Confirmatory screens (AID 2061311); details: ALDH inhibition qHTS; series mostly up to 46 µM; also: potency is read from the fitted curve at half-maximal effect; nearly all actives have a fitted effect of over 60% in size
# [6] = target: Retinal dehydrogenase 2 (Homo sapiens) (UniProt O94788); test: qHTS for Inhibitors of the Aldehyde Dehydrogenase Family (ALDH1A2) Confirmation screens (AID 2061314); details: ALDH1A2 enzyme inhibition qHTS confirmation; series mostly up to 45.9 µM; also: nearly all actives have a fitted effect of over 65% in size; also: potency is read from the fitted curve at half-maximal effect
# [7] = target: Aldehyde dehydrogenase, mitochondrial (Homo sapiens) (UniProt P05091); test: qHTS for Inhibitors of the Aldehyde Dehydrogenase Family (ALDH2) Primary screen (AID 2061308); details: ALDH2 enzyme inhibition qHTS, 1536-well; series mostly up to 56 µM;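 also: plate controls were vehicle for no effect and reference inhibitor for full effect; nearly all actives have a fitted effect of over 55% in size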
# [8] = target: Retinaldehyde dehydrogenase 3 (Homo sapiens) (UniProt P47895); test: qHTS for Inhibitors of the Aldehyde Dehydrogenase Family (ALDH1A3) Primary screen (AID 2061315); details: ALDH inhibition qHTS; series mostly up to 56 µM;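 also: plate controls were DMSO vehicle for no effect and reference inhibitor for full effect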
# [9] = BET inhibitor-based combinations targeting novel dependencies in MECOM-rearranged (r) AML: SET-2 cell line (AID 2202231); details: SET-2 AML cells viability, CellTiter-Glo luminescence, 48 h; viability: hits give low values, concentration not given here; also: nearly all actives have a fitted effect of over 35% in size; also: potency is read from the fitted curve at half-maximal effect;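 as to viability: plate controls were DMSO treated cells for no effect and wells without cells for full effect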
# Outline: (§1)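 Here, 11-point titrations of each agent were applied to 500 seeded cells and incubated 48 hr; CellTiter-Glo signal, scaled against DMSO and empty wells, was integrated as AUC, then Z-scored within the individual line.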
# [10] = BET inhibitor-based combinations targeting novel dependencies in MECOM-rearranged (r) AML: OCI-AML3 cell line (AID 2202232); details: CellTiter-Glo luminescence, 48 h; Potency: OCI-AML3 viability; series mostly up to 46 µM; also: nearly all actives have a fitted effect of over 35% in size; also: potency is read from the fitted curve at half-maximal effect
# Outline: as §1
# [11] = BET inhibitor-based combinations targeting novel dependencies in MECOM-rearranged (r) AML: MV-4-11 cell line (AID 2202233); details: MV-4-11 AML viability, CellTiter-Glo luminescence, 48 h; series mostly up to 46 µM; also: potency is read from the fitted curve at half-maximal effect; nearly all actives have a fitted effect of over 45% in size
# Outline: (§2)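 Normalized to DMSO and empty-well controls, the luminescence data from CellTiter-Glo after 48 hr drug exposure were fitted across 11 concentrations. Reported metrics are area under the dose-response curve and its Z-transformed form.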
# [12] = BET inhibitor-based combinations targeting novel dependencies in MECOM-rearranged (r) AML: UCSD-AML1 cell line (AID 2202235); details: UCSD-AML1 AML cells viability, CellTiter-Glo, 48 h; series mostly up to 46 µM; also: nearly all actives have a fitted effect of over 40% in size; also: potency is read from the fitted curve at half-maximal effect
# Outline: as §2
# [13] = BET inhibitor-based combinations targeting novel dependencies in MECOM-rearranged (r) AML: AML-191 cell line (AID 2202236; also: nearly all actives have a fitted effect of over 35% in size; also: potency is read from the fitted curve at half-maximal effect); details: AML-191 viability, CellTiter-Glo luminescence, 48 h; series mostly up to 46 µM
# Outline: as §1
# [14] = target: Retinaldehyde dehydrogenase 3 (Homo sapiens) (UniProt P47895); test: qHTS for Inhibitors of the Aldehyde Dehydrogenase Family (ALDH1A3) Validation screen (AID 2061312); details: ALDH1A3 enzyme inhibition qHTS validation, fluorescence; series mostly up to 42.4 µM; also: % is scaled to controls: 0 for no effect and ±100 for the full control effect; nearly all actives have a fitted effect of over 45% in size
# [15] = target: Aldehyde dehydrogenase 1A1 (Homo sapiens) (UniProt P00352); test: qHTS for Inhibitors of the Aldehyde Dehydrogenase Family (ALDH1A1) Confirmatory screens (AID 2061316); details: ALDH inhibition qHTS; series mostly up to 47.3 µM; also: potency is read from the fitted curve at half-maximal effect; nearly all actives have a fitted effect of over 65% in size
# [16] = BET inhibitor-based combinations targeting novel dependencies in MECOM-rearranged (r) AML: HNT-34 cell line (AID 2202234); details: HNT-34 AML viability, CellTiter-Glo luminescence, 48 h; series mostly up to 46 µM; also: nearly all actives have a fitted effect of over 35% in size; also: potency is read from the fitted curve at half-maximal effect
# Outline: as §2
# [17] = BET inhibitor-based combinations targeting novel dependencies in MECOM-rearranged (r) AML: AML-194 cell line (AID 2202237; also: potency is read from the fitted curve at half-maximal effect; nearly all actives have a fitted effect of over 40% in size); details: AML-194 (MECOM-r AML) viability, CellTiter-Glo, 48 h; series mostly up to 46 µM
# Outline: as §1
compound,measurement,setting,value
CC(CC(C(N)=O)(c1ccccc1)c1ccccc1)N(C)C (stereo unspecified),activation,[1],-9.6%
COc1ccc2c(c1O)-c1cccc3c1[C@@H](C2)N(C)CC3,activation,[1],-2.98%
same,Potency,[2],inactive
same,Potency,[3],inactive
N#C/C(=C/c1ccc(O)c(O)c1)C(N)=S,activation,[1],-33.2%
same,Potency,[2],inactive
O=C(O)c1ccc2[nH]cc(CCCCN3CC=C(c4ccccc4)CC3)c2c1,activation,[1],-5.08%
NC(Cc1cc(O)c(O)cc1O)C(=O)O (stereo unspecified),activation,[1],-19.2%
same,Potency,[2],inactive
CN1C[C@H](CNC(=O)OCc2ccccc2)C[C@@H]2c3cccc4c3c(cn4C)C[C@H]21,activation,[1],-6.69% and -23.9%
same,Potency,[2],inactive
same,Potency,[3],inactive
Clc1ccc(N2CC3CCC(C2)N3)nn1,activation,[1],-9.56%
same,Potency,[2],inactive
CC[C@@H](CO)NC(=O)[C@@H]1C=C2c3cccc4[nH]cc(c34)C[C@H]2N(C)C1,activation,[1],-0.565% and -21.9%
same,Potency,[2],inactive
C[C@@]12OC(=O)[C@]1([C@@H](O)[C@@H]1C=CCCC1)NC(=O)[C@H]2CCCl,Potency,[1],2.73 µM (active)
C[N+](C)(C)CCOC(=O)CBr,activation,[1],-13.1%
same,Potency,[2],inactive
same,Potency,[3],inactive
COc1ccc2c(c1OC)CN1CCc3cc4c(cc3C1C2)OCO4 (stereo unspecified),Potency,[1],34.3 µM (active)
same,activation,[1],26.6%
NC1CCc2cc(O)c(O)cc2C1 (stereo unspecified),activation,[1],-13%
same,Potency,[2],inactive
same,Potency,[3],inactive
same,Potency,[4],inactive
same,Potency,[5],11.3 µM (active)
same,Potency,[6],inactive
Cc1[nH]nc2ccc(-c3cncc(OC[C@@H](N)Cc4c[nH]c5ccccc45)c3)cc12,Potency,[1],8.63 µM (active)
same,activation,[1],8.93%
same,Potency,[7],inactive
same,Potency,[8],inactive
same,Potency,[9],1.05 µM (active)
same,Potency,[10],0.934 µM (active)
same,Potency,[11],0.263 µM (active)
same,Potency,[12],0.468 µM (active)
same,Potency,[13],0.833 µM (active)
OCc1cnc[nH]1,activation,[1],-9.48%
same,Potency,[2],inactive
same,Potency,[3],inactive
CCOC(=O)C1(c2ccccc2)CCN(CCC(C#N)(c2ccccc2)c2ccccc2)CC1,activation,[1],-1.69%
CC1=NN=C(c2ccc(N)cc2)c2cc3c(cc2C1)OCO3,Potency,[1],9.68 µM (active)
same,activation,[1],6.58%
same,Potency,[2],21.3 µM (active)
same,Potency,[3],8.91 µM (active)
NC(N)=NOCC[C@H](N)C(=O)O,activation,[1],-12%
same,Potency,[2],inactive
S=C(NC1CCCCC1)N1CCC(c2cnc[nH]2)CC1,activation,[1],5.67% and -16.8%
same,Potency,[2],inactive
same,Potency,[3],inactive
same,Potency,[7],inactive
same,Potency,[14],inactive
same,Potency,[8],inactive
N#CC(C#N)=Cc1ccc(O)c(O)c1,activation,[1],23.2% and -8.42%
same,Potency,[2],inactive
same,Potency,[3],inactive
same,Potency,[4],inactive
same,Potency,[5],0.798 µM (active)
same,Potency,[15],20.1 µM (active)
C[N+]1(C)CCOC(O)(c2ccc(-c3ccc(C4(O)C[N+](C)(C)CCO4)cc3)cc2)C1 (stereo unspecified),activation,[1],14.5%
same,Potency,[2],inactive
same,Potency,[3],inactive
same,Potency,[4],inactive
same,Potency,[6],12.7 µM (active)
CO[C@H]1CC=C2CCN3CCC4=C(CC(=O)OC4)[C@]23C1,activation,[1],-25.9%
same,Potency,[2],inactive
CC(O)(CS(=O)(=O)c1ccc(F)cc1)C(=O)Nc1ccc(C#N)c(C(F)(F)F)c1 (stereo unspecified),activation,[1],-7.17% and -30.6% and 1.43%
same,Potency,[2],inactive
same,Potency,[3],inactive
same,Potency,[7],inactive
same,Potency,[14],inactive
same,Potency,[8],inactive
same,viability,[9],92.1%
same,Potency,[10],0.0042 µM (active)
same,Potency,[16],inactive
same,Potency,[12],inactive
same,Potency,[13],inactive
CN1CCC[C@@H]1Cc1c[nH]c2ccc(Nc3ncccc3[N+](=O)[O-])cc12,activation,[1],-40.7% and 3.34%
same,Potency,[2],inactive
same,Potency,[3],inactive
same,Potency,[7],inactive
same,Potency,[14],inactive
same,Potency,[8],inactive
CCN1CCN(C(=O)Cc2ccc(Nc3ncc(F)c(Nc4ccc(C(=O)Nc5ccccc5Cl)cc4)n3)cc2)CC1,Potency,[1],4.78 µM (active)
same,activation,[1],33.8%
same,Potency,[7],inactive
same,Potency,[8],inactive
same,Potency,[9],5.25 µM (active)
same,Potency,[11],1.48 µM (active)
same,Potency,[12],3.72 µM (active)
same,Potency,[13],6.61 µM (active)
same,Potency,[17],7.42 µM (active)
Oc1ccc2c3c1O[C@H]1c4[nH]c5ccccc5c4C[C@@]4(O)C(C2)N(CC2CC2)CCC314 (stereo partly specified),activation,[1],-38.9%
same,Potency,[2],inactive
same,Potency,[3],inactive
Cn1cc(C2=C(c3cn(C4CCN(Cc5ccccn5)CC4)c4ccccc34)C(=O)NC2=O)c2ccccc21,Potency,[1],21.7 µM (active)
same,activation,[1],38.7%
same,Potency,[10],inactive
same,Potency,[11],4.68 µM (active)
same,Potency,[16],5.25 µM (active)
same,Potency,[12],inactive
